This is an account of results in article PMC12864922, “TDP-43 directly inhibits mRNA accumulation in neurites through modulation of mRNA stability”.

Over roughly 9,900 sequences, “r (bound/input frequency ratio)” has its median near 0.7; the highest 2% begin near 6.5. The entries come from a sample that favours the highest values as a whole.

The labels stand for the following.
B1: ENSMUSG00000032194.202|Kank2|53:57 (ssRNA)
RNA: GGGAGUUCUACAGUCCGACGAUCGCUUCGAUAUCCGCAUGCUAGACAGGCUGCACCUUUCUCUAACUGGGGUUCCUUUCUGGCCCCAGGAUCUCACACACGUUCGUGGGGGGAUUUUGUUGUUGUUUCUUUGUUUCUUUUCUUCAUAAAGAAGAAAAAGGAAACAACUUCUAGAUGUGCCUUGCGAUAGGGAGGACUUUGUCCUCUCAAGUCUCCCUGUCGUAUCCAGAUCACAGCUGAACCCACUGGGCCUUGGCGCCAAACCUCAGCAGGGCAGCAUUGAGACUCAUGGACUAAAGGAAAGCUCUUGCGGUCGCACUAGUGUGGAAUUCUCGGGUGUCAAGG
B2: ENSMUSG00000022095.275|Fam160b2|1:15;62:66;198:203 (ssRNA)
RNA: GGGAGUUCUACAGUCCGACGAUCGCUUCGAUAUCCGCAUGCUACACACACACACACACAGAGAGAGAGAGAGAGAGAGAGAGCUGUGAGUACACAUGGGUGCUGCACACGGACAGGAGCAGAUCUUGGUGGAGUGGGUCUACACUUGAGAUUUGUACUCGUUUGAGAGGCUGGGCAAUACUCAAUGCACUUUGGCAUUUGCAUGGUGUCUUCACAACAGCACAGCAAUAAACAUUGUGAUACACACGACAUGCUGACUCUCCCCAGUCUGCUUUUCUUUUCCCCAAGCUUUUCUGCCCCUGUACUCUUGCGGUCGCACUAGUGUGGAAUUCUCGGGUGUCAAGG
B3: ENSMUSG00000061578.1471|Ksr2|12:16 (ssRNA)
RNA: GGGAGUUCUACAGUCCGACGAUCGCUUCGAUAUCCGCAUGCUAUGGAUGGAUAGCAUACUGAAUAAAUGGAUGGAUGGAUGGAUUGAUUUGUGAAUGAAUGGAUGAAUGGAUGGGUAGGUGGGUGGAUGCAUAGGCAAGUAGAUGAAUGAAUAUGUGGGUAGAAGGGUGAGUGGGUGGAUGAAUGGAUGGAUAGGUUGGUAGGUUAAUGUAUUCGUGGAUGGGUGAAUGGAUGGAUGGAUAGAUAGAUGGGAAGGUGGAUGGACAGAUGGAUGGAUGGAUAGAUAGAUGGACAGGUGGUUGGUCUCUUGCGGUCGCACUAGUGUGGAAUUCUCGGGUGUCAAGG
B4: ENSMUSG00000061578.1474|Ksr2 (ssRNA)
RNA: GGGAGUUCUACAGUCCGACGAUCGCUUCGAUAUCCGCAUGCUAAAUAAAUGGAUGGAUGGAUGGAUUGAUUUGUGAAUGAAUGGAUGAAUGGAUGGGUAGGUGGGUGGAUGCAUAGGCAAGUAGAUGAAUGAAUAUGUGGGUAGAAGGGUGAGUGGGUGGAUGAAUGGAUGGAUAGGUUGGUAGGUUAAUGUAUUCGUGGAUGGGUGAAUGGAUGGAUGGAUAGAUAGAUGGGAAGGUGGAUGGACAGAUGGAUGGAUGGAUAGAUAGAUGGACAGGUGGUUGGUGGAUAAAUGAGUGAAUGACUCUUGCGGUCGCACUAGUGUGGAAUUCUCGGGUGUCAAGG
B5: ENSMUSG00000058297.476|Spock2 (ssRNA)
RNA: GGGAGUUCUACAGUCCGACGAUCGCUUCGAUAUCCGCAUGCUAGCUGUGUUGGAAAGAGUUCAACCAAAUUACGGCAGCACCACAUCUUGCCGAGCCCUGGAGCUGCCCUACUAAGAGCCUCCUUAGCCCUGGGUGCUGGGAAGGAUGGUGUACGUUGGGGAAGUUUGAGGUUGGAGAGAGUAAAUGUGCCUUGAGAGACCACUCAGAGGUCCCAGGAGGAACGGGGGCGGGGCUUAGCCUGGGAGUUCUGGCAGGAGGCAAAGUUGGUGAGAGUCCUGGGACAUCUUACCCCCAGUGUUCCACUCUUGCGGUCGCACUAGUGUGGAAUUCUCGGGUGUCAAGG
B6: ENSMUSG00000090935.506|Synj2bp|218:224 (ssRNA)
RNA: GGGAGUUCUACAGUCCGACGAUCGCUUCGAUAUCCGCAUGCUAAAGCUCCAUAGAAGGCAAGACGCAUUCCACAUCUUGUCUUGACCAGCAGCACUCUGGAGGCCCAGUGUCUGCUACCCUUCUUGUAUCUGAUGGCAUGGGUAACAGCUCUGCCAUGGGCCUGCUUACUUCUAGUAUUCACCUCAGGGCUUGGAAAUUGGUUUUGAAAGGCUUUUAGACAUAGAAAGUAAAACUAAUGGCAAGGAGGAUAAAACACUGUACACACAUGUAUUGUUGAUCUAAAUAAAAAAUAUCAUUGGUAGCUCUUGCGGUCGCACUAGUGUGGAAUUCUCGGGUGUCAAGG
B7: ENSMUSG00000032194.149|Kank2 (ssRNA)
RNA: GGGAGUUCUACAGUCCGACGAUCGCUUCGAUAUCCGCAUGCUAGCAGAGGAGACUACUUCUAGAAAUACUUUCAGACCUACAGACAAAAAAGAAAAAAGGCCAUUCCGGAGUGACUCCCAGCAUCACAGCCCAGAACCUCCUCCUCAAAGGAGAGUAAACAGAGACUGUGAUACUGACCAAGUACAGGCGCUCGCUAUGAAGCCCAUAUGUUCCUGAUUAAGAGCUGGCUGGCCUCAGAGCACUCCCAGAACUAGCUUAAAGUGACAGGCUUUGCUGAAAUCCAAAGGGACAAAAGAGUAGUUCUCUUGCGGUCGCACUAGUGUGGAAUUCUCGGGUGUCAAGG
B8: ENSMUSG00000022095.205|Fam160b2 (ssRNA)
RNA: GGGAGUUCUACAGUCCGACGAUCGCUUCGAUAUCCGCAUGCUAGGAGGUGACAUGAAAGAGGAGGAAACUCCAUGACCUCUACAUCCCCCGCAGUCCUCCCAGCGGGGGAGGACUUCUCUGCUGCUCCGAAGAACAUCAUGCACUCCUGUGUGUGUGUGUGAGUGUGUGUGUGUGUGUGUGUGUGUGUGUGUGUGUAUGUGUGUGUAUAUGUGUGUGUGUGUGUGUAUGUGUGUGUGUGUGUGUGAGUGAGUGUGUGUGUGUGUGUGUGUGUGUGAGUGUGUGUGUAUAUGUGUGUGUGUGUGCUCUUGCGGUCGCACUAGUGUGGAAUUCUCGGGUGUCAAGG
B9: ENSMUSG00000022095.204|Fam160b2 (ssRNA)
RNA: GGGAGUUCUACAGUCCGACGAUCGCUUCGAUAUCCGCAUGCUAUUGCCAGGAGGUGACAUGAAAGAGGAGGAAACUCCAUGACCUCUACAUCCCCCGCAGUCCUCCCAGCGGGGGAGGACUUCUCUGCUGCUCCGAAGAACAUCAUGCACUCCUGUGUGUGUGUGUGAGUGUGUGUGUGUGUGUGUGUGUGUGUGUGUGUGUAUGUGUGUGUAUAUGUGUGUGUGUGUGUGUAUGUGUGUGUGUGUGUGUGAGUGAGUGUGUGUGUGUGUGUGUGUGUGUGAGUGUGUGUGUAUAUGUGUGUGCUCUUGCGGUCGCACUAGUGUGGAAUUCUCGGGUGUCAAGG
B10: ENSMUSG00000022095.203|Fam160b2 (ssRNA)
RNA: GGGAGUUCUACAGUCCGACGAUCGCUUCGAUAUCCGCAUGCUACACAGGUUGCCAGGAGGUGACAUGAAAGAGGAGGAAACUCCAUGACCUCUACAUCCCCCGCAGUCCUCCCAGCGGGGGAGGACUUCUCUGCUGCUCCGAAGAACAUCAUGCACUCCUGUGUGUGUGUGUGAGUGUGUGUGUGUGUGUGUGUGUGUGUGUGUGUGUAUGUGUGUGUAUAUGUGUGUGUGUGUGUGUAUGUGUGUGUGUGUGUGUGAGUGAGUGUGUGUGUGUGUGUGUGUGUGUGAGUGUGUGUGUAUAUGCUCUUGCGGUCGCACUAGUGUGGAAUUCUCGGGUGUCAAGG
B11: ENSMUSG00000022095.206|Fam160b2 (ssRNA)
RNA: GGGAGUUCUACAGUCCGACGAUCGCUUCGAUAUCCGCAUGCUAGACAUGAAAGAGGAGGAAACUCCAUGACCUCUACAUCCCCCGCAGUCCUCCCAGCGGGGGAGGACUUCUCUGCUGCUCCGAAGAACAUCAUGCACUCCUGUGUGUGUGUGUGAGUGUGUGUGUGUGUGUGUGUGUGUGUGUGUGUGUAUGUGUGUGUAUAUGUGUGUGUGUGUGUGUAUGUGUGUGUGUGUGUGUGAGUGAGUGUGUGUGUGUGUGUGUGUGUGUGAGUGUGUGUGUAUAUGUGUGUGUGUGUGUGAGAGCUCUUGCGGUCGCACUAGUGUGGAAUUCUCGGGUGUCAAGG
B12: ENSMUSG00000042529.429|Kcnj12|20:25;182:186 (ssRNA)
RNA: GGGAGUUCUACAGUCCGACGAUCGCUUCGAUAUCCGCAUGCUAAUGUCAGUGGCUUGGGUGCACACACGAGAGAGAGAGAGAGAGAGAGAGAGAGAGAGAGAGAGAGAGAGAGAGAGAGCUGCACAGGAUGAAGCAGCUGCCCUGAGCCCAUCUGGUGCUGUGCACCUGGUCCUUGUCCAGCCGAGGGCCUGGGGGCAGAAGAACACACCAUAGGGAGGCCCUUCAUACGGUGUCUGCCCUAUGUGAGGUCAUAGAAUGUUAAAUCUAUUUUAAACGGUGAAACUGGAGAAUUUUCAUGUUAUCUCUUGCGGUCGCACUAGUGUGGAAUUCUCGGGUGUCAAGG
B13: ENSMUSG00000061578.155|Ksr2 (ssRNA)
RNA: GGGAGUUCUACAGUCCGACGAUCGCUUCGAUAUCCGCAUGCUAUAUGCAUGAUGGGUUACAUGGGUGUGUGUGUGUGUGUAACUGUUUACAAUGGUCUCCCUGCCUCUCACGGGCUGUGUUCCAGGAGAAUGCACAUAGAGAGGUUCUGUGGUCUCUGCUGUCGCCUGGUGCUGAAUCCUGAGUGGUUUCCCCACUGAGGACCCUGUGACCCUGUGACCCUUGGCCCCUCCCUUAUUGUGCACACUCAGCACCCCAUCUUCCAAGCCUUUCUUCAUCCCCCACCUUCUUUUGGGAAGGGGUGGCUCUUGCGGUCGCACUAGUGUGGAAUUCUCGGGUGUCAAGG

Chain of TDP-43 (Q13148 whole entry): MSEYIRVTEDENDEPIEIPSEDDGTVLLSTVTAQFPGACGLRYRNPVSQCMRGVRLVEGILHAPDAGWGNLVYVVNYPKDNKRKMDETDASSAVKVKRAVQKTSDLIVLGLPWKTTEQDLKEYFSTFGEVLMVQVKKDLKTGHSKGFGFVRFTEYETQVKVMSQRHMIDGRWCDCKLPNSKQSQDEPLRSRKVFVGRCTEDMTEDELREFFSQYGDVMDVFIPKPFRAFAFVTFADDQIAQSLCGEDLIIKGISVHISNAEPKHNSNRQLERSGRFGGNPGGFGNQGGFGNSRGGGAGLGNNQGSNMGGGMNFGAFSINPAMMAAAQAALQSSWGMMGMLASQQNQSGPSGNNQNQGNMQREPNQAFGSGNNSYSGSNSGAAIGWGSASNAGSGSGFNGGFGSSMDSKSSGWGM

This experiment concerns the target TDP-43 (Homo sapiens, UniProt Q13148 1-414). Put plainly: RNA Bind-n-Seq with designed 260-mer pool; 25 mM Tris-HCl, 150 mM KCl, 3 mM MgCl2, BSA (printed 500 mg/mL), 20 units/mL SUPERase IN; pH not stated; 500 nM RNA pool, 1 h, 4 C; TDP-43 5, 50, 500 nM; high values mean tight binding. The conditions noted are these: protein: recombinant; tags: SBP (GST cleaved off with PreScission; pGEX-GST-SBP). Summed up:
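For each oligo, R gives binding as its mapped-read-normalized abundance after pulldown divided by its abundance in input. Bead-captured SBP-tagged TDP-43 (5, 50 or 500 nM) was incubated with 500 nM of an in vitro-transcribed 260-nt 3′ UTR oligo pool for 1 h at 4 °C in 25 mM Tris-HCl, 150 mM KCl, 3 mM MgCl2, BSA and SUPERase IN on streptavidin beads. Washed, biotin-eluted RNA was reverse transcribed, PCR-amplified and sequenced.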
B1: the binding signal was 0.269 R (bound/input frequency ratio).
Consider B2, for which the binding signal is 2.5 R (bound/input frequency ratio).
B3: the binding signal is 8.75 R (bound/input frequency ratio).
The result for B4 reads 3.43 R (bound/input frequency ratio).
Consider B5, for which the binding signal was 3.44 R (bound/input frequency ratio).
As to B6, the binding signal was 0.236 R (bound/input frequency ratio).
Consider B7, for which the binding signal is 0.573 R (bound/input frequency ratio).
Consider B8, for which the binding signal is 7.87 R (bound/input frequency ratio).
Turning to B9, the binding signal was 7.95 R (bound/input frequency ratio).
For the molecule B10, the binding signal was 8.18 R (bound/input frequency ratio).
As for B11, the figure is 3.86 R (bound/input frequency ratio); as for B12, 5.54 R (bound/input frequency ratio); as for B13, 1.09 R (bound/input frequency ratio).
